Screens as filed in PubChem BioAssay.
DT40 TDP1 CPT: growth inhibition of DT40 Tdp1-/-;hTDP1 cells with camptothecin (screen for TDP1 inhibitors) | 420,000 tested, 12% active | chicken DT40 Tdp1-/-;hTDP1 cells + 20 nM CPT, ATP luminescence, 48 h | AID 686979 | Potency, µM (titrated, usually from 46.2 µM), for the others: at the highest dose activity change, negative = growth inhibition, actives largely listed as inhibitors; note: potency is the fitted concentration of half-maximal effect; % is set by controls: 0 for no effect and ±100 for the full control effect; nearly all actives have a fitted effect of over 55% in size
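Chicken DT40 Tdp1-/- cells complemented with human TDP1, 400 cells/well, exposed to compounds plus 20 nM camptothecin for at least 48 h at 37 C; viability read as ATP content by CellTiter-Glo luminescence.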
IL-1B inflam inh: inhibitors of inflammasome signaling (IL-1 beta secretion). THP-1 LPS/ATP IL-1B secretion, AlphaLISA, 16 h; active compounds read low. activity change, % at 57.5 µM. 360,000 tested, 4.7% active. AID 743279; in the data active = activity change below about -50%; inconclusive = mostly about -30% to -49%; note: % is set by controls: 0 for no effect and ±100 for the full control effect
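Secreted IL-1B measured by AlphaLISA bead assay after 16 h compound exposure of THP-1 cells; compounds (final up to 57.5 uM) added 1 h before LPS (250 ng/mL) and ATP (1.25 mM) stimulation; lower signal means less secretion.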
TDP1 cell noCPT: qHTS for Inhibitors of human tyrosyl-DNA phosphodiesterase 1 (TDP1): qHTS in cells in absence of CPT; DT40 Tdp1-/- hTDP1 cells, no CPT, ATP luminescence, 48 h; Potency, µM (doses to about 46.2 µM), for the others: at the highest dose activity change, negative = growth inhibition, usual class: inhibitors; 420,000 tested, 15% active; AID 686978, 2013; note: potency is the fitted concentration of half-maximal effect; % is set by controls: 0 for no effect and ±100 for the full control effect; nearly all actives have a fitted effect of over 55% in size
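Camptothecin absent (DMSO only). Human TDP1-complemented DT40 knockout cells, 400 cells/well, 37 °C for minimum 48 hr; ATP measured via CellTiter-Glo, 30 min dark incubation, luminescence.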
ClpP mod: qHTS Assay for Activators of ClpP; Potency, µM (doses to about 57.5 µM), for inactives: top-dose activity change, negative = active; ATP-dependent Clp protease proteolytic subunit (Bacillus subtilis (strain 168)), P80244; 340,000 tested, 1.9% active; purified B. subtilis ClpP, FRET peptide cleavage, 20 min; active = well fitted falling curve with a large enough effect; inconclusive = small, poorly fitted or top-dose-only effect; inactive = no such curve, though single readings can be large or run the other way; note: potency is the fitted concentration of half-maximal effect; the source files actives as falling curves though it sought activators and does not explain the sign; nearly all actives have a fitted effect of over 65% in size
Target sequence (P80244 whole entry, looked up): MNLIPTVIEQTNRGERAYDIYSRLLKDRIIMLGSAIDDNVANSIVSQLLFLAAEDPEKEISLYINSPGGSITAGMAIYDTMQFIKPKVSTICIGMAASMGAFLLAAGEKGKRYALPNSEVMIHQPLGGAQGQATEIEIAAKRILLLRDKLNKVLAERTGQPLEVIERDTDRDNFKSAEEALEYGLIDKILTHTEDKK
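Buffer: 100 mM Tris/HCl pH8, 100 mM KCl, 0.05% low protease BSA, 2.5% glycerol, 0.01% Tween-20. ClpP 10 microg/mL final; 20 min RT; delta FRET normalized to ADEP and DMSO controls.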
DRD3 antagonist: antagonists of human D3 dopamine receptor | P35462 | D3R cells, DiscoveRx beta-arrestin luminescence, antagonist mode; active compounds read low | max response, negative = inhibition, % | 360,000 tested, 2.5% active | AID 652054; in the data active = max response below about -50%; inconclusive = no clear call, values can overlap the other calls; note: % is set by controls: 0 for no effect and ±100 for the full control effect
Target sequence (P35462 whole entry, looked up): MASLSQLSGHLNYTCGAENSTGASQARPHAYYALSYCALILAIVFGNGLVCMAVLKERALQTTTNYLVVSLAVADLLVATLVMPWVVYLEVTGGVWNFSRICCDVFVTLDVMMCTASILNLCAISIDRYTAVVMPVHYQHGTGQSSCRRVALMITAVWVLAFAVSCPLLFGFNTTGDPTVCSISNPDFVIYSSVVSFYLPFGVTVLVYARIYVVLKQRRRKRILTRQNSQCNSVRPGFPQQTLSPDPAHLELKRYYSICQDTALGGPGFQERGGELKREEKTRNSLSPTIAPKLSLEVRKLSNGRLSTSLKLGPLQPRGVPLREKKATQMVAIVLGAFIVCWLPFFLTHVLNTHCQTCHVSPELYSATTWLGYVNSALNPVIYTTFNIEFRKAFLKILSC
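Cells plated overnight at 1500 cells/well, then exposed to library compounds with dopamine controls for 90 minutes at 37 degrees C. DiscoveRx reagent added for 30–60 minutes at room temperature; luminescence read, quantitative HTS format.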
DRD3 agonist: agonists of human D3 dopamine receptor; D3R DiscoveRx beta-arrestin cells, luminescence, 90 min; max activation, %; 410,000 tested, 0.58% active; in the data active = max activation above about 30%; note: 0% is about no effect
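Cells at 1500/well, incubated overnight, then treated with pinned compounds (dopamine as control) for 90 min at 37 degrees C. DiscoveRx reagent added for 30 - 60 minutes at room temperature; luminescence read.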
Starred values were filed as active, the others as inactive; ? = inconclusive; nt = no result given; [ ] = remark or other dose. Compounds with a hit are over-represented: about 21% of the library has one in this group of screens. Unless noted, calls come from the whole dose curve; as a rule, active = well fitted inhibition curve with a large enough effect; inconclusive = small, poorly fitted or top-dose-only effect; inactive = flat fitted curve, though single readings scatter.

SMILES	DT40 TDP1 CPT	IL-1B inflam inh	TDP1 cell noCPT	ClpP mod	DRD3 antagonist	DRD3 agonist
CCCNC(=O)C1(C)CCN1C(=O)c1cc(C)n(C)n1 (configuration not stated)	3%	25	6%	1%	11	2
O=C(Nc1ccccc1N1CCN(C(=O)c2ccc(Cl)cc2)CC1)c1cc2ccccc2o1	26µM*	-7	?	?	-20	-2
O=c1ccc2c(ccc3ncccc32)o1	-17%	?	12µM*	4%	4	4
COc1cc2c(cc1OC)CN(C(=O)c1ccc3[nH]c(C)c(C)c3c1)CC2	?	-24	?	-6%	40	-4
COc1cc(Cl)ccc1OCc1cc(C(=O)NCC(C)(C)N2CCOCC2)no1	-25%	4	-10%	-4%	0	8
Cc1ccc(C)c(N2CCN(C(=O)CCc3nc(-c4ccccc4Br)no3)CC2)c1	?	-10	?	-3%	2	11
CCOC(=O)c1ccc2ncc(C(=O)OCC)c(NCCN(C)C)c2c1	3%	?	-16%	-13%	-29	0
CCC(C)NC(=O)Cn1ncc2c(C)n(Cc3ccc(F)cc3)c(C)c2c1=O (configuration not stated)	23µM*	nt	?	-17%	nt	7
COc1ccc(CCNC(=O)Cc2ccc(OCc3ccccc3)c(OC)c2[N+](=O)[O-])cc1OCc1ccccc1	23µM*	30	8.2µM*	1%	11	15
Cn1c(-c2ccc(Br)cc2)cnc1NCc1cccnc1	-14%	14	-12%	-4%	-62*	-3
Cc1ccc(S(=O)(=O)NCc2ccc(C(=O)NCCN(Cc3ccccc3)C(C)C)cc2)cc1	?	-66*	16µM*	nt	-79*	-19
CCCn1c(=O)c(Cc2ccccc2)c(O)c2ccccc21	-18%	5	-22%	28µM*	17	-8
Cc1cc(C)nc(-n2nc(C)cc2NC(=O)c2ccc(S(=O)(=O)N3CCOCC3)cc2)n1	-30%	11	-24%	0%	28	-4
O=C(CCn1c(=O)c2cccn2c2cccnc21)NCCCN1CCN(c2ccc(F)cc2)CC1	-19%	-25	?	?	-67*	-4
CCOc1ccc(C(=O)Nc2ccc(-c3nc4ccccc4[nH]3)cc2)cc1[N+](=O)[O-]	21µM*	2	18µM*	1%	5	-1
CC1(C(=O)Nc2cccc(C(F)(F)F)c2)Cc2c(-c3ccccc3)ccnc2O1 (configuration not stated)	?	13	?	-7%	0	-7
Cc1c(C(=O)NCc2ccc(Cl)cc2)sc2nc3n(c(=O)c12)CCCC3	?	nt	16µM*	-19%	nt	-4
Cc1ccccc1OCC(=O)Nc1ccc2c(c1)OCCO2	-21%	0	?	-2%	-10	6
CC(C)C(=O)Nc1ccc(NC(=S)NC(=O)c2ccccc2F)cc1	-25%	-12	-14%	32µM*	-18	-5
Cc1ccc(C)c(NC(=O)c2cc(S(=O)(=O)NCCc3ccccc3)ccc2F)c1	23µM*	nt	?	-2%	nt	0
CCc1ccc(C(=O)C(C)OC(=O)Cc2n[nH]c(=O)c3ccccc23)cc1 (configuration not stated)	6.5µM*	6	7.3µM*	1%	9	13
CCn1cc(CN2CCC(C(=O)Nc3ccc(Oc4cccnc4)cc3)CC2)cn1	-13%	0	-3%	-4%	-3	-24
O=C(Nc1ccccc1)Nc1ccccc1C(=O)NCCCN1CCOCC1	-4%	0	-20%	0%	-23	2
O=C(NC(=S)N1CCc2ccccc21)c1ccc(Br)o1	2.9µM*	0	5.2µM*	nt	6	-1
Cc1cccc(N(C(=O)c2csnn2)C(C(=O)NCc2ccccc2)c2cccs2)c1 (configuration not stated)	-19%	3	?	nt	2	4
SMILES	DT40 TDP1 CPT	IL-1B inflam inh	TDP1 cell noCPT	ClpP mod	DRD3 antagonist	DRD3 agonist
COc1ccc(Cl)cc1-n1c(C)cc(C=O)c1C	6%	-3	-30%	32µM*	15	0
CCOc1ccc(NC(=O)Nc2ccc(Cc3ccncc3)cc2)cc1	-28%	-5	?	nt	-8	10
COc1ccc2o/c(=N\O)c(C(=O)Nc3ccccc3OC)cc2c1	3.7µM*	-14	5.8µM*	-3%	-3	-7
N#C/C(=C(/O)COC(=O)c1cccnc1Cl)c1nc2ccccc2[nH]1	18µM*	59	23µM*	nt	7	4
COc1cc(C(O)c2nc(-c3ccncc3)cs2)ccc1F (configuration not stated)	?	-9	23µM*	-6%	1	7
COc1cc(OC)c(C(=O)Nc2ccc3ccccc3c2)cc1OC	?	2	?	-8%	-12	-5
Cc1ccc(Cn2c(CCNc3nc(-c4ccc(C)cc4)cs3)nc3cc(C(=O)NCCCO)ccc32)cc1	21µM*	-8	15µM*	-5%	6	31*
Cc1nn(C)c2c1c(-c1ccccc1)cc(=O)n2Cc1ccc(Br)cc1F	-3%	nt	3%	-3%	nt	1
O=C1c2ccc(-c3ccc(Cl)c(C(F)(F)F)c3)cc2S(=O)(=O)c2cccc(C(=O)N3CCN(c4ccc(Cl)cn4)CC3)c21	?	-15	13µM*	-6%	16	7
COc1ccc(CNC(=O)O[C@]23C[C@H]4C(=O)N(c5ccccc5)C(=O)[C@H]4C[C@@]2(O)CN(S(=O)(=O)c2ccc(C)cc2)C3)cc1OC	-5%	9	-9%	4%	13	4
COc1ccc(S(=O)(=O)N2CCN(C(=O)C3CCCO3)CC2)cc1 (configuration not stated)	6%	2	-3%	1%	1	4
Cc1nc(N2CCCC2)ncc1C(=O)N1CCN(c2ccccc2F)CC1	-15%	nt	-6%	-16%	nt	1
C=C(C)c1cccc(C(C)(C)NC(=O)NC2CCN(Cc3ccccc3)CC2)c1	?	-12	18µM*	-4%	-77*	-15
COc1cc(OC)cc(C(=O)NC(=S)NNC(=O)c2cnccn2)c1	5.8µM*	37	5.2µM*	1%	4	-17
CCOc1ccc(NC(=O)c2cnn(-c3ccc(C)c(C)c3)c2C2CCN(C(=O)OC(C)(C)C)CC2)cc1	16µM*	nt	16µM*	1%	nt	-2
O=C(O)COc1ccc2nsnc2c1Cl	-1%	5	-14%	14µM*	-22	-20
CC(=O)NC(Cc1cccc(F)c1)C(=O)NC1CCN(c2nnnn2-c2ccccc2)CC1 (configuration not stated)	0%	8	-1%	-1%	16	0
Cc1nc2ccccn2c1C(=O)N/N=C/c1ccc([N+](=O)[O-])cc1	-3%	33	-2%	nt	11	-7
Cc1nnc(SCC(=O)Nc2cccc(S(=O)(=O)N3CCCCC3)c2)s1	-16%	-10	?	1%	-3	-7
O=C(c1csnn1)N1CCC2(CC1)CCN(c1ncccn1)CC2	6%	nt	?	nt	nt	nt
